Measurements from PubChem BioAssay AID1835 (Johns Hopkins Ion Channel Center, 2009).
The whole screen tested about 2,400 compounds, of which about 750 (31%) were called active. Some of the results follow. Values without a mark were called inactive.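 How the source made its calls: active means median signal gain over dofetilide-blocked control wells reaching their mean plus 3 SD, so readout 1 at least 0; inactive means the rest.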

These compounds were tested against Voltage-gated inwardly rectifying potassium channel KCNH2 (Homo sapiens) (UniProt Q12809) (assay: modulators restoring hERG flux under dofetilide – cell-based, thallium flux, duplicate retest, dofetilide IC70, confirmation (AID 1835)). Conditions: hERG cell line, FluxOR thallium flux, dofetilide-blocked; at 10 µM; stronger effect = higher value.
Sequence of Voltage-gated inwardly rectifying potassium channel KCNH2 (Homo sapiens) (Q12809 whole entry, looked up): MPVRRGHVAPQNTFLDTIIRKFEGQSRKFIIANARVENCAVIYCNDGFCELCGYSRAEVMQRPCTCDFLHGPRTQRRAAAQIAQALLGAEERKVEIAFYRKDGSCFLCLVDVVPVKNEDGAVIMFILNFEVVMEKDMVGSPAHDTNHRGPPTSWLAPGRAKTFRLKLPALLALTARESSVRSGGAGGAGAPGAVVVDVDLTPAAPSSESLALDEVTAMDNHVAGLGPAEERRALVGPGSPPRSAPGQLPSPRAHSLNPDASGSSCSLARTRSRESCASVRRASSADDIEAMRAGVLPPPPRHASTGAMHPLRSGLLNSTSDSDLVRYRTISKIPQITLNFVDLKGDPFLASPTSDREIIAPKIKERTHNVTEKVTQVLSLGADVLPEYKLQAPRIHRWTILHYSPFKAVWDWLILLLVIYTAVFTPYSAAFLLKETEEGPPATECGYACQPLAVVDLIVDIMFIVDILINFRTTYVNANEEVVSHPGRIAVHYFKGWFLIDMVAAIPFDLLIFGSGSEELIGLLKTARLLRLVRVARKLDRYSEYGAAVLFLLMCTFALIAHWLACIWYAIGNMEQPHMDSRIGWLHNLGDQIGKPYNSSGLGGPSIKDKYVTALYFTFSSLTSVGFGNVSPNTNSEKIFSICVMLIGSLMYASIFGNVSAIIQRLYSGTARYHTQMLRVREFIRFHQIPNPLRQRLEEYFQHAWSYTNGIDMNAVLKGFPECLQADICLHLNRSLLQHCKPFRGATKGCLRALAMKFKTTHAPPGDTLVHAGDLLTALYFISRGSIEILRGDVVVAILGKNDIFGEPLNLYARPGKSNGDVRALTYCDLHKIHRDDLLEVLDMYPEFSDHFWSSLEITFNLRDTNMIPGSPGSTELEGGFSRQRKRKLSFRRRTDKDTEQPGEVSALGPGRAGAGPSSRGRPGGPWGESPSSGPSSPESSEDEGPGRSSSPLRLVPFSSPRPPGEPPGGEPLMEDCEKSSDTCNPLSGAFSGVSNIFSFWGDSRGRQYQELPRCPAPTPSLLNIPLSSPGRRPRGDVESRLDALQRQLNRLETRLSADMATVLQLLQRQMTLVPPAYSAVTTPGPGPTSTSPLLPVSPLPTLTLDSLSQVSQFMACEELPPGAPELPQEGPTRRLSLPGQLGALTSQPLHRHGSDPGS

In order of falling activity increase over dofetilide control, less the hit threshold:
1. Cc1ccccc1NC(=O)CC1S/C(=N/c2nccs2)N(C)C1=O (stereo not drawn)  0%
2. O=C(c1cc2c(s1)-c1ccccc1OC2)N1CCCC1  0%
3. COC(=O)CCn1[nH]c(=O)c2ccccc2c1=O  -2%
4. CCOc1ccc(OCC(=O)OCC(=O)N2CCN(C(=O)c3ccco3)CC2)cc1  -2%
5. COc1ccc(N(CC(=O)N2CCN(Cc3ccccc3)CC2)S(C)(=O)=O)cc1OC  -3%
6. O=C(O)c1ccccc1NC(=O)C1CCN(S(=O)(=O)c2cccc3nsnc23)CC1  -3%
7. O=C(NC(C(=O)c1ccccc1)n1cnccc1=O)c1ccccc1 (stereo not drawn)  -3%
8. CC(OC(=O)c1cc2c(s1)CCCCC2)C(=O)NC(N)=O (stereo not drawn)  -5%
9. S=c1[nH]nc(Cc2ccc(Br)cc2)n1/N=C/c1ccc(Cl)cc1  -5%
10. CC(=O)NCCC(=O)N(C)CC1CCN(CCc2cccc(C(F)(F)F)c2)CC1  -6%
11. CCCn1nnnc1SCC(=O)Nc1nnc(CC)s1  -6%
12. COc1ccccc1C(=O)Nc1ccnn1C1CCN(C(=O)c2ccoc2C)CC1  -7%
13. O=C(O)CCCCCNc1nc(=S)[nH]c2ccccc12  -7%
14. CC(=O)c1ccc2c3c(cccc13)CC2  -7%
15. COc1ccccc1CC(=O)Nc1ccc(OC)c(OC)c1  -8%
16. O=C(COc1ccc(Cl)cc1)NNC(=O)C(=O)NC1CCCCC1  -9%
17. CS(=O)(=O)N(CCc1ccccc1)CC(=O)N1CCN(c2ccc(F)cc2)CC1  -9%
18. COc1ccc(C2CC(c3ccc(Cl)cc3Cl)Nc3nc(N)nn32)cc1OC (stereo not drawn)  -10%
19. O=C(NCCc1nnc2ccc(NCc3ccc(Cl)cc3)nn12)c1ccccc1  -11%
20. CCC(C)N(C(=O)CSc1nnc(NC(C)C)s1)C1CCS(=O)(=O)C1 (stereo not drawn)  -11%
21. COc1ccc(Cl)cc1N(C)C(=O)CCNC(=O)Cn1cnc2ccccc2c1=O  -11%
22. CSC1=C(C#N)C(CC(C)C)C2=C(CCCC2=O)N1 (stereo not drawn)  -12%
23. Fc1cccc(C2NN=C(c3ccccc3)S2)c1 (stereo not drawn)  -12%
24. C/C(=N\O)C1CC(CC(=O)O)C1(C)C (stereo not drawn)  -13%
25. S=c1[nH]nc(-c2ccc(Cl)cc2)n1Cc1ccccc1  -13%
26. COc1cccc(/C=C2/C(=O)NN(c3ccc(C)c(C)c3)C2=O)c1  -14%
27. O=c1[nH]c(SCc2cccc(Cl)c2)nc2ccccc12  -14%
28. COc1ccc(N2CCN(S(=O)(=O)c3ccc(Br)s3)CC2)cc1  -14%
29. S=c1[nH]nc(-c2ccco2)n1/N=C/C(Cl)=C/c1ccccc1  -14%
30. C[C@@H]1CCCCCCCCCCC1=O  -15%
31. CS(=O)(=O)N1CCN(c2ccccc2NC(=O)Nc2cccc(Cl)c2)CC1  -16%
32. COc1cc(NC(=O)c2ccccc2OCc2ccccc2)cc(OC)c1OC  -16%
33. Nc1ccc(C(=O)OCC(=O)N2CCN(C(=O)c3ccco3)CC2)cc1[N+](=O)[O-]  -16%
34. O=C1C(c2ccccc2)C(c2ccccc2)NC(c2ccccc2)C1c1ccccc1 (stereo not drawn)  -17%
35. O=C(CC1NCCNC1=O)Nc1ccc([N+](=O)[O-])cc1 (stereo not drawn)  -17%
36. CCN1CCN(C(=O)c2ccc(Cn3c(=O)[nH]c4cc(OC)c(OC)cc4c3=O)cc2)CC1  -17%
37. Cc1cc(F)ccc1NC(=O)C1CCN(C(=O)Nc2ccccc2)CC1  -17%
38. O=C(CCNS(=O)(=O)c1ccc(Cl)cc1)OCC(=O)N1CCN(C(=O)c2ccco2)CC1  -17%
39. COc1ccc(C(=O)NCc2nnc(SCC(=O)NC3CCCCC3)n2C)cc1  -18%
40. COc1ccc(NC(=O)c2ccccc2SC)cc1OC  -18%
41. O=C(/C=C/Nc1ccc(F)c(F)c1)c1cccs1  -18%
42. COC(=O)c1c(NC(=O)c2ccco2)sc2c1C(C(=O)OC)CC2 (stereo not drawn)  -18%
43. Cc1cc(=O)oc2cc(OC(C(=O)O)c3ccccc3)ccc12 (stereo not drawn)  -19%
44. COc1cc(/C=N/NC(=O)NC2CCCCC2)ccc1O  -20%
45. O=c1oc2ccccc2c2c1nc(C(F)(F)F)n2-c1ccccc1  -20%
46. COc1ccccc1NC(=O)C1CCCN1C(=O)NCc1ccccc1 (stereo not drawn)  -21%
47. CC(=O)Nc1ccccc1C(=O)C(=O)Nc1ccccc1  -23%
48. S=c1[nH]nc(-c2n[nH]c3c2CCC3)n1/N=C/C=C/c1ccccc1  -27%

With `COc1ccccc1C(=O)NNC(=O)C(=O)NC(C)(C)C` the activity increase over dofetilide control, less the hit threshold was 21% (active).
In the case of `COc1ccccc1C(=O)NNC(=O)C(=O)NC1CCCCC1`, the activity increase over dofetilide control, less the hit threshold is reported as 49% (active).
For `COc1ccccc1C(=O)NNC(=O)C(=O)NCc1ccccc1`, the activity increase over dofetilide control, less the hit threshold was 16% (active).
For `Cc1ccc(NC(=O)C(=O)NNC(=O)c2ccccc2C)cc1Cl`, the activity increase over dofetilide control, less the hit threshold was 54% (active).
For `COc1ccc(C(=O)NNC(=O)C(=O)NC2CCCCC2)cc1`, the activity increase over dofetilide control, less the hit threshold was 5% (active).
For `COc1ccccc1C(=O)NNC(=O)C(=O)Nc1ccc(C)cc1`, the activity increase over dofetilide control, less the hit threshold was 77% (active).
With `COc1ccccc1C(=O)NNC(=O)C(=O)Nc1ccc(C)c(Cl)c1` the activity increase over dofetilide control, less the hit threshold was 99% (active).
For `CCOC(=O)N1CCN(C(=O)c2ccc(CN(c3ccc(C)c(C)c3)S(C)(=O)=O)cc2)CC1`, the activity increase over dofetilide control, less the hit threshold was 8% (active).
For `S=c1nc(Cc2ccccc2)[nH]c2ccccc12`, the activity increase over dofetilide control, less the hit threshold was 78% (active).
With `S=c1nc(SCc2ccccc2)[nH]c2ccccc12` the activity increase over dofetilide control, less the hit threshold was 100% (active).
`S=c1nc(COc2ccccc2)[nH]c2ccccc12` was tested, and the activity increase over dofetilide control, less the hit threshold was 100% (active).
For `S=c1nc(Cc2ccc(Cl)cc2)[nH]c2ccccc12`, the activity increase over dofetilide control, less the hit threshold was 90% (active).
`NC(=O)C1CCN(C(=O)c2cc3c(s2)CCCC3)CC1` was tested, and the activity increase over dofetilide control, less the hit threshold was 9% (active).
In the case of `CC(C)c1ccc(/C=N/n2c(COc3ccccc3)n[nH]c2=S)cc1`, the activity increase over dofetilide control, less the hit threshold is reported as 3% (active).
In the case of `Cc1cccc(/C=N/n2c(COc3ccccc3)n[nH]c2=S)c1`, the activity increase over dofetilide control, less the hit threshold is reported as 1% (active).
`Cc1ccc2nsnc2c1S(=O)(=O)Nc1cccc2nsnc12` was tested, and the activity increase over dofetilide control, less the hit threshold was 8% (active).
For `O=C(NC(=S)Nc1nc2ccccc2s1)c1cccs1`, the activity increase over dofetilide control, less the hit threshold was 52% (active).
`Cc1ccc2nc(NC(=S)NC(=O)c3cccs3)sc2c1` was tested, and the activity increase over dofetilide control, less the hit threshold was 10% (active).
`CCc1c(C)sc(NC(=O)CN2CCN(C(=O)c3ccco3)CC2)c1C(=O)OC` was tested, and the activity increase over dofetilide control, less the hit threshold was 1% (active).
For `CCOC(=O)c1c(NC(=O)CN2CCN(C(=O)c3ccco3)CC2)sc2c1CCCC2`, the activity increase over dofetilide control, less the hit threshold was 7% (active).
